The campaign covered roughly 1,100 compounds. About 70 (6%) were called active. A call without a number means that no potency is given here. Inconclusive results (about 22%) are left out. Calls follow the shape of the dose curve; as a rule, active = well fitted curve in the direction sought with a large enough effect; inconclusive = small, poorly fitted or top-dose-only effect, or another doubt; inactive = no such curve, though single readings can be large or run the other way. The sample as a whole holds a higher share of actives than the screen did.

Results on 15 compounds are retold here after PubChem BioAssay AID1671189 (National Center for Advancing Translational Sciences (NCATS), 2021).
Potency is read from the fitted curve at half-maximal effect.

This assay deals with Polyunsaturated fatty acid lipoxygenase ALOX12 (Homo sapiens) (UniProt P18054). Kind of assay: Confirmatory qHTS assay for inhibitors of human arachidonate 12S-lipoxygenase (ALOX12): Round 2. As to conditions: purified human 12-LOX, xylenol orange absorbance; series mostly up to 125 µM. The text has this: Assay Provider: Theodore R. Holman Ph.D. University of California, Santa Cruz, California Human lipoxygenase 12hLO is a member of the closely related lipoxygenase family of enzymes which catalyze the site-specific oxidation of arachidonic acid to various hormone precursor molecules and as such is a candidate for drug development in a variety of disease areas, such as cancer and inflammation. Inhibition of 12hLO activity was screened by utilizing arachidonic acid as a substrate. The extent of hydroperoxide product formation was measured by a secondary chromogenic reaction in which xylenol orange (XO, Sigma-Aldrich, cat. number 39,818-7) reacts with the ferric ions produced from the reaction between the hydroperoxide and ferrous ions. The Fe (III)-XO complex is characterized with red-shifted absorbance at 560 nm. A purified preparation of human 12hLO was supplied by Dr. Holman laboratory, University of California, Santa Cruz.
Chain of Polyunsaturated fatty acid lipoxygenase ALOX12 (Homo sapiens) (P18054 whole entry, looked up): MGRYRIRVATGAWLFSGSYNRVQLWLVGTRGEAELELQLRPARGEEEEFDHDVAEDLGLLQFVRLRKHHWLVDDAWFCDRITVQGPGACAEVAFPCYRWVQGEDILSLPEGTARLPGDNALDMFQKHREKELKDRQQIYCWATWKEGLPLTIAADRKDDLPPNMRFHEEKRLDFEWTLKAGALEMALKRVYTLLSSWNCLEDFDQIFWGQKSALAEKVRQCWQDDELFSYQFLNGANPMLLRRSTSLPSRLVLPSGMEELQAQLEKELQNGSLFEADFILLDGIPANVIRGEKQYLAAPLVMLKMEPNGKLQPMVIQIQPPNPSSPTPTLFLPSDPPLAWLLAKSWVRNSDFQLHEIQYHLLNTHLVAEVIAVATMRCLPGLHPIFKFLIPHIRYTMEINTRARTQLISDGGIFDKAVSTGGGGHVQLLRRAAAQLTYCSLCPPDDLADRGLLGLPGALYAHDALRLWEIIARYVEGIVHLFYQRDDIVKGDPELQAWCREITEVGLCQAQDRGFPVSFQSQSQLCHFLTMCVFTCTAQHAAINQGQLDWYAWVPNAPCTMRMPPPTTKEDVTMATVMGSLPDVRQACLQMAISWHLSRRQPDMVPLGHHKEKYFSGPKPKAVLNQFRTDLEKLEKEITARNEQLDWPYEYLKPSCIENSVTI
PROTOCOL TABLE SEQUENCE No. (e.g., 1, 2, 3, etc.); […] (e.g., Cells, Incubation, Reagent, etc.); VALUE; DESCRIPTION 1; Enzyme; 3 uL; 150 nM 12hLO enzyme solution dispensed in 1536-well Greiner black, clear bottom plates. 2; Compound; 23 nL; compounds and controls were added. 3; Incubate; 15 min; room temperature. 4; Substrate; 1 uL; 40 uM arachidonic acid (final concentration). 5; Incubate; 30 min; room temperature. 6; Reagent; 4 uL; Fe-XO solution was added to each well. 7; Incubation; 30 min; room temperature 8; Detector; absorbance; Read 1 at 405 nm absorbance using ViewLux (PerkinElmer) CCD imager. 9; Detector; absorbance; Read 2 at 573 nm absorbance using ViewLux (PerkinElmer) CCD imager. NOTES (numbers refer to sequence above) 1; 150 nM 12hLO (final concentration) in buffer solution (25 mM Hepes, 0.01% Triton X-100, pH 7.0) was dispensed in columns 1, 2, 5-48. Column 1 is neutral (100% activity). Buffer only was dispensed in columns 3 and 4 as no enzyme negative controls. The plates were covered with metal lids with gas-exchange holes. 2; Compounds were pin transferred via a Kalypsys Pin Tool (Wako USA) in column 5 - 48. Control compound was transferred in column 2, titration of nordihydroguaiaretic acid (NDGA, Sigma-Aldrich, N5023) with top concentration of 20 mM in DMSO then 1:3 dilution in duplicate. Dilution factor of 23 nL into 4 uL final assay volume. 3; Covered assay plates were incubated for 15 min at room temperature. 4; Substrate was added to start the reaction; 40 uM arachidonic acid (Sigma-Aldrich, St. Louis, MO) was dispensed throughout the plate. 6; Chromogenic detection reagent solution (divalent iron/xylenol orange, Fe-XO) was added to each well: 200 uM xylenol orange, 300 uM ferrous ammonium sulfate prepared freshly in 50 mM sulfuric acid. 8, 9; Two absorbance readouts were obtained at 405 nm and at 573 nm using a ViewLux high-throughput CCD plate imager (PerkinElmer). The 573 to 405 (Read 2 / Read 1) absorbance ratio was used to compute reaction progress.
(In general: Quantitative high-throughput screening tests each substance at several concentrations.)
For the compound `Cc1o[nH]c(=O)c1C[C@H](N)C(=O)O`, the Potency result was “inactive”.
To `COc1ccccc1NC(=O)Nc1ccc2n(c1=O)C[C@H]1C[C@@H]2CN(C2CCOCC2)C1` belongs 14.1 µM (active).
In the case of `CCOc1ccc(CN(CCc2ccc3c(c2)OCO3)Cc2ccc(C)cc2)cc1`, the Potency entry is “inactive”.
`O=C(Nc1ccc2n(c1=O)C[C@H]1C[C@@H]2CN(Cc2ccc(F)cc2)C1)c1cccs1`: the Potency result is “inactive”.
As for `c1cc2nc(C3CCNCC3)[nH]c2cn1`, the Potency entry is “inactive”.
Consider `N[C@@]1(C(=O)O)CC[C@H](C(=O)O)C1`, for which the Potency result was “inactive”.
In the case of `CSc1ccc(-c2ccc(=O)n3c2[C@@H]2C[C@@H](CN(S(=O)(=O)c4cccs4)C2)C3)cc1`, the Potency is 15.8 µM (active).
With `O=C(O)C1=NOC2CN(Cc3cccc(Br)n3)CC12` (stereo not given) the entry was “inactive”.
`CSc1ccc(CN2CCN(C(=O)COc3ccc(C)cc3)CC2)cc1`: the Potency result was “inactive”.
`CSc1ccc(-c2ccc(=O)n3c2[C@@H]2C[C@@H](CN(S(C)(=O)=O)C2)C3)cc1`: the Potency entry was “inactive”.
With `O=C(O)C1CN(Cc2ncc[nH]2)CCN(C(=O)Cc2cccs2)C1` (stereo not given), the Potency entry was “inactive”.
As to `O=C(Cc1ccc(Cl)cc1)N1Cc2ccccc2CC2(CCCN2CC2CCNC2)C1` (stereo not given), the Potency entry is “inactive”.
Regarding `C#C[C@H]1CN2CC[C@H]1C[C@@H]2COC(=O)NCCC`, the Potency was 17.8 µM (active).
As to `CCN1C[C@]2(COC(=O)c3ccccc3N3C(=O)CC(C)C3=O)CC[C@H](OC)[C@@]34C5C[C@@H]6[C@@H](OC)C[C@@](O)(C5[C@H]6OC)[C@](O)([C@@H](OC)C23)[C@@H]14` (stereo not given in full), the Potency result was “inactive”.
For the compound `CCCS(=O)(=O)N1C[C@@H]2C[C@H](C1)c1c(-c3ccc(Cl)cc3)ccc(=O)n1C2`, the Potency result is “inactive”.
